This note sets out measurements from PubChem BioAssay (NCATS).

A short description of assay [1]: Cell Viability - LYMP2-015 (AID 971).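 Note: 0% = DMSO only and full effect = 92 µM tetraoctylammonium bromide; nearly all actives have a fitted effect of over 55% in size.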 An outline of the steps: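 Cytotoxicity readout: decrease in intracellular ATP (CellTiter-Glo luminescence) in 2500 LYMP2-015 lymphoblastoid cells/well after 24 h compound exposure at 37 C. Concentration-response data fitted with the standard Hill equation to give AC50.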
Assay [2] in a line: Cell Viability - LYMP2-017 (AID 972). Note: series mostly up to about 92 µM; % is set by controls: 0 for no effect and ±100 for the full control effect; nearly all actives have a fitted effect of over 55% in size. An outline of the steps:
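CellTiter-Glo luminescence (cellular ATP, 30 min RT) measured cytotoxicity after 24 hr compound treatment at 37 C. Cells were a human lymphoblastoid line, LYMP2-017, plated at 2500/well and incubated 5 hr first; concentration-response fitted with Hill equation for AC50.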

Assay [3] is described as follows: Cell Viability - LYMP2-021 (AID 974). Note: % is set by controls: 0 for no effect and ±100 for the full control effect; nearly all actives have a fitted effect of over 55% in size. An outline of the steps: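 AC50 values come from Hill-equation fits to CellTiter-Glo luminescence (ATP content), read after 24 hour compound exposure at 37 C of 2500 LYMP2-021 lymphoblastoid cells/well; tetraoctylammonium bromide as positive control.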
The nature of assay [4]: Cell Viability - LYMP2-023 (AID 975).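 Note: cellular ATP measured by luciferase luminescence as viability proxy; series mostly up to about 92 µM; plate controls were DMSO only for no effect and 92 µM tetraoctylammonium bromide control for full effect; nearly all actives have a fitted effect of over 55% in size.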 The essentials:
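Intracellular ATP, read by CellTiter-Glo luminescence, reports viability after 24 hr compound exposure at 37 C. 2500 lymphoblastoid cells/well (LYMP2-023) seeded 5 hr beforehand; Hill fits give AC50; positive control tetraoctylammonium bromide.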

Assay [5] can be described thus: Cell Viability - LYMP2-025 (AID 976).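 Note: series mostly up to about 92 µM; plate controls were DMSO only for no effect and tetraoctylammonium bromide control for full effect.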 An outline of the steps: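 Cytotoxicity read as loss of intracellular ATP (luciferase luminescence) after 24 h compound treatment at 37 C. Uses LYMP2-025 lymphoblastoid cells in 1536-well format; Hill-equation modelling gives AC50; tetraoctylammonium bromide as positive control.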
The nature of assay [6]: Cell Viability - LYMP2-002 (AID 977).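 Note: series mostly up to about 92 µM; plate controls were DMSO only for no effect and 92 µM tetraoctylammonium bromide for full effect.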 The essentials: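 Human lymphoblastoid cells (2500/well) in complete medium were preincubated 5 hr at 37 C, then exposed to compounds for 24 hr at 37 C. Intracellular ATP was read by CellTiter-Glo luminescence; AC50 came from Hill-equation concentration-response fits.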
A short description of assay [7]: Cell Viability - LYMP2-006 (AID 978). Note: series mostly up to about 92 µM; % is set by controls: 0 for no effect and ±100 for the full control effect; nearly all actives have a fitted effect of over 60% in size. An outline of the steps: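 Cells are seeded at 2500 per well and rested 5 hr at 37 C. Compounds are added across a concentration series for 24 hr at 37 C, after which ATP is quantified by luciferase luminescence.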
Assay [8] is described as follows: Cell Viability - LYMP2-007 (AID 979).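 Note: cells exposed to compound for 24 h before reading; 0% = DMSO only and the negative end = 92 µM tetraoctylammonium bromide; nearly all actives have a fitted effect of over 60% in size.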 An outline of the steps:
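AC50 values come from Hill-equation fits of luminescent intracellular ATP (CellTiter-Glo, 30 min, room temperature) following 24 h compound exposure at 37 C. Cells: LYMP2-007 lymphoblastoid line, 2500 per well, in complete culture medium.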

A short description of assay [9]: Cell Viability - LYMP2-010 (AID 981). An outline of the steps: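 CellTiter-Glo ATP luminescence measured cytotoxicity after 24 h compound exposure at 37 C. LYMP2-010 cells were seeded at 2500/well, with tetraoctylammonium bromide as control; concentration-response curves gave AC50 values by the Hill equation.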
The nature of assay [10]: Cell Viability - LYMP2-012 (AID 982).
A short description of assay [11]: Cell Viability - LYMP2-014 (AID 983).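 Note: series mostly up to about 92 µM; plate controls were DMSO only for no effect and 92 µM tetraoctylammonium bromide for full effect; nearly all actives have a fitted effect of over 50% in size.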 The essentials: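 Intracellular ATP loss, read by luciferase luminescence, measures acute cytotoxicity after 24 h compound exposure of lymphoblastoid LYMP2-014 cells (2500/well, 37 C). Concentration-response data fitted to the Hill equation for AC50.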
Assay [12] can be described thus: Cell Viability - LYMP2-018 (AID 985).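 Note: plate controls were DMSO only for no effect and tetraoctylammonium bromide at 92 µM for full effect; nearly all actives have a fitted effect of over 50% in size.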 The essentials: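 Viability read as CellTiter-Glo luminescence (cellular ATP) after 24 hr compound exposure at 37 C of 2500 LYMP2-018 lymphoblastoid cells/well, pre-plated 5 hr. Hill-equation modelling gave AC50.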
Assay [13] can be described thus: Cell Viability - LYMP2-020 (AID 986). The essentials: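 Cytotoxicity in qHTS format: luminescent ATP readout from CellTiter-Glo after 24 h compound exposure at 37 C in complete medium. LYMP2-020 lymphoblastoid cells were seeded at 2500/well; concentration-response data fitted to the Hill equation for AC50.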
The nature of assay [14]: Cell Viability - LYMP2-024 (AID 988).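 Note: plate controls were DMSO only for no effect and 92 µM tetraoctylammonium bromide for full effect; nearly all actives have a fitted effect of over 60% in size.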 An outline of the steps:
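Cytotoxicity was taken as a decrease in ATP (CellTiter-Glo luminescence) after 24 hr compound exposure at 37 C of LYMP2-024 lymphoblastoid cells, 2500 cells/well. Concentration-response data were fitted to the Hill equation to give AC50.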

Assay [15] can be described thus: Cell Viability - LYMP2-026 (AID 989). Note: % is set by controls: 0 for no effect and ±100 for the full control effect; nearly all actives have a fitted effect of over 50% in size. The essentials:
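Cytotoxicity read as ATP-dependent luminescence (CellTiter-Glo, 30 min room temperature) after 24 h compound treatment at 37 C. LYMP2-026 lymphoblastoid line seeded at 2500 cells/well; AC50 derived by standard Hill equation.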

Assay [16] in a line: Cell Viability - LYMP1-002 - Assay at 24 hr (AID 993). Note: % is set by controls: 0 for no effect and ±100 for the full control effect. The essentials:
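qHTS cytotoxicity at 24 h: CellTiter-Glo ATP luminescence in lymphoblastoid line LYMP1-002 incubated with compound at 37 °C. Concentration-response modeled with the Hill equation for AC50; tetraoctylammonium bromide served as positive control.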

A short description of assay [17]: Cell Viability - LYMP1-002 - Assay at 40 hr (AID 994).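 Note: 0% = DMSO only and full inhibition = 92 µM tetraoctylammonium bromide; nearly all actives have a fitted effect of over 60% in size.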 An outline of the steps: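 Cytotoxicity was read as loss of cellular ATP (CellTiter-Glo luminescence) after 40 hr compound exposure at 37 C of 2500 LYMP1-002 lymphoblastoid cells per well. Concentration-response data were fitted with the standard Hill equation to give AC50.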
Assay [18] deals with Peroxisome proliferator-activated receptor delta (Homo sapiens) (UniProt Q03181). As to the kind of experiment: qHTS assay for small molecule agonists of peroxisome proliferator-activated receptor delta signaling (AID 588534; calls by dose curve;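 note: 0% = DMSO basal wells and 100% = positive control agonist at 10 µM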). The essentials: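 Agonist-mode beta-lactamase reporter readout (CCF4 dye, 2 h at RT) after 18 h at 37 °C exposure to a titration; Hill-equation fitting gave EC50 and maximal response.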

The nature of assay [19]: qHTS assay for small molecule antagonists of peroxisome proliferator-activated receptor delta signaling (AID 588535; active = well fitted inhibition curve with a large enough effect in the signal ratio, with a control signal flat, not every such curve was filed as active; the % refers to the signal ratio;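 for max response: cells co-treated with a PPAR-delta agonist as stimulator during compound exposure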). The note with it: HEK293T PPARd-UAS-bla, beta-lactamase FRET ratio, 18 h; 460 nm channel. An outline of the steps: (§1)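 Titrations were run on PPAR-delta-UAS-bla HEK293T cells in charcoal/dextran-stripped serum, incubated 18 h at 37 C. CCF4 fluorescence (460/530 nm) after 2 h RT; Hill equation yields IC50 and maximal response.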

Assay [20] deals with Peroxisome proliferator-activated receptor delta (Homo sapiens) (UniProt Q03181). The description is as above. An outline of the steps:
as §1

Inconclusive results are not listed. Calls of active or inactive are those of the source. Unless noted, calls come from the whole dose curve; as a rule, active = well fitted cell-killing curve with a large enough effect; inconclusive = small, poorly fitted or top-dose-only effect; inactive = flat fitted curve, though single readings scatter.

Sequence of Peroxisome proliferator-activated receptor delta (Homo sapiens) (Q03181 whole entry, looked up): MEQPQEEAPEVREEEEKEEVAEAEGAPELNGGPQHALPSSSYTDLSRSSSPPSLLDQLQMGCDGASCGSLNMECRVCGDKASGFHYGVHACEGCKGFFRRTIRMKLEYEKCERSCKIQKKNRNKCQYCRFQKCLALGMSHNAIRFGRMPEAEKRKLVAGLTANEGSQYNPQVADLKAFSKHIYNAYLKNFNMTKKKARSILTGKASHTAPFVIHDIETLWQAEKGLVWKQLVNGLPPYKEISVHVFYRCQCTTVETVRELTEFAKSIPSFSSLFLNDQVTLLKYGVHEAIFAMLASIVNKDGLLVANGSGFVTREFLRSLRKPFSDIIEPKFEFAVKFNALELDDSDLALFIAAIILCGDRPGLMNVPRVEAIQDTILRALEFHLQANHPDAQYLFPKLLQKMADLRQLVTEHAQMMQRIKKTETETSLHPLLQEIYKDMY

With `c1ccc2c(c1)-c1cccc3cccc-2c13`, the outcome in assay [1], in [2], in assay [3], in [4], in [5] and in assay [6] was inactive. In addition, the outcome in assay [7], in [8], in assay [10], in assay [11], in assay [12] and in assay [13] was inactive. In addition, the outcome in assay [14], in assay [15], in assay [16] and in assay [20] was inactive. Besides, the Potency result in assay [9], in [17] and in [18] was “inactive” throughout. For the same compound, in assay [19], the max response was found to be 27.3%.
